Measurements as given in PubChem BioAssay AID1347414 (National Center for Advancing Translational Sciences (NCATS), 2020).
Records with an inconclusive call do not appear. A call without a number means that no potency is given here. Active and inactive are the calls of the source. The call rests on the fitted dose curve; in most records, active means well fitted inhibition curve with a large enough effect; inconclusive means small, poorly fitted or top-dose-only effect; inactive means no such curve, though single readings can be large or run the other way.

Experiment: qHTS to identify inhibitors of the type 1 interferon - major histocompatibility complex class I in skeletal muscle: Secondary screen by immunofluorescence; further: nearly all actives have a fitted effect of over 70% in size
Details: C25cl48 myoblasts, IFN-b induced HLA-ABC immunofluorescence, 24 h, Viability; series mostly up to 49.8 µM
Summary of the method: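 HLA-ABC immunofluorescence, with nuclear and cell-body stains, was quantified by laser scanning cytometry. Read-out followed 24 h of IFN-beta (4.0 ng/ml) stimulation of C25cl48 human myoblasts with compounds titrated 1:3 over 11 points from 50 uM, with ruxolitinib as inhibitor control.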
Potency means the concentration at half of the fitted maximal effect.

Compound	Potency
CC[C@@]1(O)C(=O)OCc2c1cc1n(c2=O)Cc2c-1nc1cc(F)c(C)c3c1c2[C@@H](N)CC3	inactive
Cc1ccc([N+](=O)[O-])cc1S(=O)(=O)N(C)/N=C/c1cnc2ccc(Br)cn12	inactive
CC(C)CC(=O)Nc1n[nH]c2c1CN(C(=O)C1CCN(C)CC1)C2(C)C	inactive
O=C(/C=C/c1cccc(S(=O)(=O)Nc2ccccc2)c1)NO	inactive
COc1nnc2ccc(N3CCC(c4ccc(OCCN5CCN(C)C(=O)[C@H]5C)cc4)CC3)nn12	inactive
CCCCc1nc2cc(/C=C/C(=O)NO)ccc2n1CCN(CC)CC	inactive
CCCOc1ccc2nc(NC(=O)OC)[nH]c2c1	inactive
CC(C)c1c(-c2ccccc2)nc2c(C#N)c[nH]n2c1=O	inactive
CC(C)c1cc(C(=O)N2Cc3ccc(CN4CCN(C)CC4)cc3C2)c(O)cc1O	inactive
CC(/C=C/C(=O)NO)=C\[C@@H](C)C(=O)c1ccc(N(C)C)cc1	inactive
C=CC(=O)N1CCc2ccc(-n3c(=O)ccc4cnc5ccc(-c6cnn(C)c6)cc5c43)cc21	16.2 µM (active)
CC(=O)NCC(=O)N1[C@@H]2CC[C@H]1c1ccc(Nc3ncc(C(F)(F)F)c(NC4CCC4)n3)cc12	inactive
O=C(NC1CCNCC1)c1[nH]ncc1NC(=O)c1c(Cl)cccc1Cl	inactive
CC1(C)CC(=O)c2c(C(F)(F)F)nn(-c3ccc(C(N)=O)c(NC4CCC(O)CC4)c3)c2C1 (stereo unspecified)	inactive
O=C(/C=C/C#Cc1cccc(NS(=O)(=O)c2ccccc2)c1)NO	inactive
Cc1ccc(C(=O)Nc2ccc(CN3CCN(C)CC3)c(C(F)(F)F)c2)cc1C#Cc1cnc2[nH]ncc2c1	12.9 µM (active)
O=C(Nc1nc2cccc(-c3ccc(CN4CCS(=O)(=O)CC4)cc3)n2n1)C1CC1	inactive
COc1cccc2c1C(=O)c1c(O)c3c(c(O)c1C2=O)C[C@@](O)(/C(CO)=N/NC(=O)CCCCCN1C(=O)C=CC1=O)C[C@@H]3O[C@H]1C[C@H](N)[C@H](O)[C@H](C)O1	inactive

Compound	Potency
COC(=O)C[C@](O)(CCCC(C)(C)O)C(=O)O[C@@H]1C(OC)=C[C@]23CCCN2CCc2cc4c(cc2[C@H]13)OCO4	inactive
COc1cc(F)ccc1-c1ncnc(Nc2cccc(CS(C)(=N)=O)c2)n1 (stereo unspecified)	inactive
CNC(=O)c1cc(Oc2ccc(NC(=O)Nc3cc(C(C)(C)C)nn3-c3ccc4ncccc4c3)c(F)c2)ccn1	inactive
CCc1c(O)cc(O)c(C(=O)c2ccc(OCCN3CCOCC3)c(OC)c2)c1CC(=O)N(CCOC)CCOC	inactive
C[C@H](Nc1ncnc2nc[nH]c12)c1cc2cccc(Cl)c2c(=O)n1-c1ccccc1	inactive
COc1cccc2c1C(=O)c1c(O)c3c(c(O)c1C2=O)C[C@@](O)(C(=O)CO)C[C@@H]3O[C@H]1C[C@H](N)[C@H](O)[C@H](C)O1	inactive
CCCCC(=O)O[C@]1(C(=O)CO)[C@@H](C)C[C@H]2[C@@H]3CCC4=CC(=O)C=C[C@]4(C)[C@@]3(F)[C@@H](O)C[C@@]21C	inactive
Cc1cc(O)c(-c2ccc([C@@H](C)CN(C)C)cc2)c2c1[nH]c(=O)c1sccc12	inactive
CC(C)(C)c1ccc(S(=O)(=O)/C=C/C#N)cc1	3.24 µM (active)
COc1cccc2nc(-c3cccs3)nc(NN3C(=O)C=C(C)C3=O)c12	16.2 µM (active)
COC(=O)N[C@@H](C)CNc1nccc(-c2cn(C(C)C)nc2-c2cc(Cl)cc(NS(C)(=O)=O)c2F)n1	inactive
CCOC(=O)N1CCN(/[N+]([O-])=N/Oc2ccc([N+](=O)[O-])cc2[N+](=O)[O-])CC1	14.5 µM (active)
CC(C)C[C@H](NC(=O)[C@H](Cc1ccccc1)NC(=O)c1cnccn1)B(O)O	inactive
CCc1c(-c2ccccc2C)nc2c(C#N)c[nH]n2c1=O	inactive
CS[C@H]1SC[C@@H]2C(=O)N(C)[C@H](C(C)C)C(=O)OC[C@H](NC(=O)c3cnc4ccccc4n3)C(=O)N[C@H](C)C(=O)N(C)[C@H]1C(=O)N(C)[C@H](C(C)C)C(=O)OC[C@H](NC(=O)c1cnc3ccccc3n1)C(=O)N[C@H](C)C(=O)N2C	inactive
Nc1ccccc1NC(=O)c1ccc(CNc2nccc(-c3cccnc3)n2)cc1	inactive
CC[C@@]1(O)C(=O)OCc2c1cc1n(c2=O)Cc2c-1nc1ccccc1c2/C=N/OC(C)(C)C	inactive
CN(Cc1ccc(/C=C/C(=O)NO)cc1)CC12CC3CC(CC(C3)C1)C2	inactive
